{
  "source": "PubChem BioAssay (NCATS)",
  "note": "Inconclusive results are not listed. A call without a number means that no potency is given here. The source made the active and inactive calls. Calls come from the whole dose curve; as a rule, active = well fitted cell-killing curve with a large enough effect; inconclusive = small, poorly fitted or top-dose-only effect; inactive = flat fitted curve, though single readings scatter. Potency is the fitted concentration of half-maximal effect.",
  "data": [
    {"assay": "Cell Viability - LYMP2-011 (AID 969); note: nearly all actives have a fitted effect of over 60% in size", "settings": "LYMP2-011 lymphoblastoid cells viability; series mostly up to 92.2 µM", "excerpt": "NIH Chemical Genomics Center [NCGC]\nNIH Molecular Libraries Screening Centers Network [MLSCN]\nNational Institutes of Environmental Health Sciences [NIEHS]\nNational Toxicology Program [NTP]\nWe have developed a 1536-well cell-based assay for quantitative high throughput screening (qHTS) against a number of cell lines to determine in vitro cytotoxicity of small molecules. This particular assay uses a human lymphoblastoid cell line (LYMP2-011) purchased from Coriell Institute for Medical Research.\nNCGC Assay Protocol Summary:\nThe CellTiter-Glo luminescent cell viability assay (Promega) is a homogeneous method to measure the number of viable cells in culture. The end point readout of this assay is based on quantitation of intracellular ATP, an indicator of metabolic activity, using the luciferase reaction. Luciferase catalyzes the oxidation of beetle Luciferin to oxyluciferin and light in the presence of ATP. The luminescent signal is proportional to amount of ATP present.\nUsing the CellTiter-Glo luminescent cell viability assay, the amount of cellular ATP was measured in the lymphoblastoid cell line with complete culture medium following compound treatment for 24 hours. The assay was performed in opaque white Kalypsys 1536-well plates. In the screen, tetraoctylammonium bromide was used as positive control. Library compounds were measured for their ability to cause acute toxicity in the cell line, as reflected by a decrease in intracellular ATP levels, in a concentration-dependent manner. […] AC50 values were determined from concentration-response data modeled with the standard Hill equation.\nqHTS protocol for CellTiter Glo lymphoblastoid cellular assay\n[Step] [Parameter] [Value] [Description]\n1. Reagent; 5 uL; 2500 lymphoblastoid cells/well\n2. Time; 5 hr; 37 C incubation\n4. Controls; 23 nL; Tetraoctylammonium bromide 6.4pM to 92 uM\n5. Time; 24 hr; 37 C incubation\n6. Reagent; 5 uL; CellTiter Glo reagent\n7. Time; 30 min; Room Temperature\n8. Detection; Luminescence; Viewlux plate reader\nKeywords: cell viability, cytotoxicity, lymphoblastoid cell line, luminescence, NTPHTS, NTPHTS_NCGC, NIEHS, DSSTox, MLSMR, MLSCN, NIH Roadmap, qHTS, NCGC", "values": [
      {"smiles": "COc1ccc([N+](=O)[O-])cc1N", "Potency": "inactive"},
      {"smiles": "C=C(C#N)C(=O)OCC", "Potency": "inactive"},
      {"smiles": "COc1ccc(C(=O)Nc2ccccc2)cc1[N+](=O)[O-]", "Potency": "inactive"},
      {"smiles": "C=C1CC[C@H](O)C/C1=C/C=C1\\CCC[C@]2(C)[C@@H]([C@H](C)CCCC(C)C)CC[C@@H]12", "Potency": "50.1 µM (active)"},
      {"smiles": "Cc1ccc2ccc3cccc4ccc1c2c34", "Potency": "inactive"},
      {"smiles": "O=C(Cl)c1ccc([N+](=O)[O-])cc1", "Potency": "inactive"},
      {"smiles": "Nc1ccc(N)c(Cl)c1", "Potency": "inactive"},
      {"smiles": "O=C1OC(=O)c2ccccc21", "Potency": "inactive"},
      {"smiles": "O=c1[nH]ncc2ccccc12", "Potency": "inactive"},
      {"smiles": "CC(=O)Nc1cccc(C)c1", "Potency": "inactive"},
      {"smiles": "Cc1c2ccccc2c(C)c2c1ccc1ccccc12", "Potency": "inactive"},
      {"smiles": "COc1cc(-c2ccc(N=C=O)c(OC)c2)ccc1N=C=O", "Potency": "inactive"},
      {"smiles": "CCCCCCN", "Potency": "inactive"},
      {"smiles": "C/C(Cl)=C/CCl", "Potency": "inactive"},
      {"smiles": "C[Si](C)(C)Cl", "Potency": "inactive"},
      {"smiles": "O=[N+]([O-])c1cc(N(CCO)CCO)ccc1NCCO", "Potency": "inactive"},
      {"smiles": "CCc1ccc(C(c2ccc(CC)cc2)C(Cl)Cl)cc1", "Potency": "inactive"},
      {"smiles": "CCN(CC)c1ccc2c(C)cc(=O)oc2c1", "Potency": "inactive"},
      {"smiles": "c1cc2c3c(c1)ccc1cccc(c13)C2", "Potency": "inactive"},
      {"smiles": "C/C=C1/C(=O)C[C@H]2[C@@H]3CCC4=CC(=O)CC[C@]4(C)[C@H]3CC[C@]12C", "Potency": "50.1 µM (active)"},
      {"smiles": "CC(=O)OC(C(=O)c1ccccc1)c1ccccc1", "note": "(stereo not given)", "Potency": "inactive"},
      {"smiles": "CC(=O)OCc1ccc2c(c1)OCO2", "Potency": "inactive"},
      {"smiles": "Cc1cccnc1", "Potency": "inactive"},
      {"smiles": "Nc1ccccc1O", "Potency": "inactive"},
      {"smiles": "Nc1cnn([C@@H]2O[C@H](CO)[C@@H](O)[C@H]2O)c(=O)n1", "Potency": "inactive"},
      {"smiles": "C1CCCNCC1", "Potency": "inactive"},
      {"smiles": "CC(=O)CC(=O)Nc1ccccc1", "Potency": "inactive"},
      {"smiles": "O=CC(=O)c1ccccc1", "Potency": "inactive"},
      {"smiles": "NC(=O)Nc1nc2ccccc2[nH]1", "Potency": "inactive"},
      {"smiles": "c1ccc2ncccc2c1", "Potency": "inactive"},
      {"smiles": "O=C(OCc1ccccc1)c1ccccc1O", "Potency": "inactive"},
      {"smiles": "Cc1ccc(C(=O)O)cc1[N+](=O)[O-]", "Potency": "inactive"},
      {"smiles": "CCCCNCC", "Potency": "inactive"},
      {"smiles": "C=CC(=O)CC", "Potency": "inactive"},
      {"smiles": "CCCCC(CC)COCCCN", "note": "(stereo not given)", "Potency": "inactive"},
      {"smiles": "c1ccc2c(c1)ccc1ccccc12", "Potency": "inactive"},
      {"smiles": "CCCCCCc1ccc(-c2ccc(C#N)cc2)cc1", "Potency": "inactive"},
      {"smiles": "N=C1C=CC(=C(c2ccc(N)cc2)c2ccc(N)cc2)C=C1", "Potency": "7.94 µM (active)"},
      {"smiles": "Cc1cc2nc(N)sc2cc1C", "Potency": "inactive"},
      {"smiles": "Nc1cc(C(=O)O)c(O)c(S(=O)(=O)O)c1", "Potency": "inactive"}
    ]}
  ]
}
